Of roughly 7,900 targets only a part is listed; those with a hit were picked by preference. About 0.6% of all pairs of compound and target were hits. Unmarked numbers belong to inactive results.
Key:
Experiment in all cases: log2 fold change, soluble protein after heating vs DMSO (PISA); higher = thermal stabilisation; K562 cells, 10 uM, 30 min; active = over 0.2 and 3.5 SD of the protein, either way, in both replicates (recomputed)
bafetinib = compound: Cc1ccc(NC(=O)c2ccc(CN3CC[C@H](N(C)C)C3)c(C(F)(F)F)c2)cc1Nc1nccc(-c2cncnc2)n1 [bafetinib]
Procedure, shortened: (§1)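 Soluble protein was quantified by TMTpro 16plex LC-MS/MS after channel sums were equalised. It was obtained as the supernatant after 21,000xg for 90 min from pooled aliquots of K562 cells (2×10^6 cells/mL, 10 μM compound, 30 min) heated for 3 min across 48°C-58°C and extracted in PBS with 0.5% NP-40 at 4°C. Thermal stability values are relative to control samples and come from duplicates. They are given as log2 fold changes.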

[1] = compound: Cc1cccc(CC(=O)N2CCc3c2ccc(-c2cn(C)c4ncnc(N)c24)c3F)n1
Procedure, shortened: as §1

nilotinib = compound: Cc1cn(-c2cc(NC(=O)c3ccc(C)c(Nc4nccc(-c5cccnc5)n4)c3)cc(C(F)(F)F)c2)cn1 [nilotinib]
Procedure, shortened: as §1

[2] = compound: Cc1nc(Nc2n[nH]c3c2CN(C(=O)N[C@H](CN(C)C)c2ccccc2)C3(C)C)c2sccc2n1
Procedure, shortened: as §1

dasatinib = compound: Cc1nc(Nc2ncc(C(=O)Nc3c(C)cccc3Cl)s2)cc(N2CCN(CCO)CC2)n1 [dasatinib]
Procedure, shortened: as §1

[3] = compound: Cc1ncc(-c2ccnc(Nc3ccc(S(C)(=O)=O)cc3)n2)n1C(C)C
Procedure, shortened: as §1

[4] = compound: Cn1cc(-c2ccc3c(c2)CCN3C(=O)Cc2cccc(C(F)(F)F)c2)c2c(N)ncnc21
Procedure, shortened: as §1

[5] = compound: Cn1cc(-c2ccc3nnc(C(F)(F)c4ccc5ncccc5c4)n3n2)cn1
Procedure, shortened: as §1

tipifarnib = compound: Cn1cncc1[C@@](N)(c1ccc(Cl)cc1)c1ccc2c(c1)c(-c1cccc(Cl)c1)cc(=O)n2C [tipifarnib]
Procedure, shortened: as §1

mubritinib = compound: FC(F)(F)c1ccc(/C=C/c2nc(COc3ccc(CCCCn4ccnn4)cc3)co2)cc1 [mubritinib]
Procedure, shortened: as §1

Chain of UniProt Q9BU23 (Q9BU23 whole entry, looked up): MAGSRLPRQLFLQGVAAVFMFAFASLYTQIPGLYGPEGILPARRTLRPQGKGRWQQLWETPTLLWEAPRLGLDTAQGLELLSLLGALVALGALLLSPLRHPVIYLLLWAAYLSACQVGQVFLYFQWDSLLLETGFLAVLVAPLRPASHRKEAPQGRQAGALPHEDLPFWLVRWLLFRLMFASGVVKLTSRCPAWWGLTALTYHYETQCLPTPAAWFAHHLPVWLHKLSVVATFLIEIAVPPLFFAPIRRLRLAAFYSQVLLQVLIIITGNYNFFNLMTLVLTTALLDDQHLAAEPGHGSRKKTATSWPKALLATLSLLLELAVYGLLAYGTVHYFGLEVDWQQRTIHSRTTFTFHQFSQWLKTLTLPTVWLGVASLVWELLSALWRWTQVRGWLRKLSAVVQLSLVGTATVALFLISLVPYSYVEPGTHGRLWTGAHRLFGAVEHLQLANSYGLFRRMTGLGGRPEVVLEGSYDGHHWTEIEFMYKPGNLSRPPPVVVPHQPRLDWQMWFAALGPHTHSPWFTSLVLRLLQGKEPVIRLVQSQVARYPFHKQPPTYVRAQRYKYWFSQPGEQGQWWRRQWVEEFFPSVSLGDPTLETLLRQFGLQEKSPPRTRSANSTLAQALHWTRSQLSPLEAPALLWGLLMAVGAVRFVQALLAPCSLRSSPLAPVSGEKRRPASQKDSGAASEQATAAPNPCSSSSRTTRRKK
Chain of UniProt Q8IWB1 (Q8IWB1 whole entry, looked up): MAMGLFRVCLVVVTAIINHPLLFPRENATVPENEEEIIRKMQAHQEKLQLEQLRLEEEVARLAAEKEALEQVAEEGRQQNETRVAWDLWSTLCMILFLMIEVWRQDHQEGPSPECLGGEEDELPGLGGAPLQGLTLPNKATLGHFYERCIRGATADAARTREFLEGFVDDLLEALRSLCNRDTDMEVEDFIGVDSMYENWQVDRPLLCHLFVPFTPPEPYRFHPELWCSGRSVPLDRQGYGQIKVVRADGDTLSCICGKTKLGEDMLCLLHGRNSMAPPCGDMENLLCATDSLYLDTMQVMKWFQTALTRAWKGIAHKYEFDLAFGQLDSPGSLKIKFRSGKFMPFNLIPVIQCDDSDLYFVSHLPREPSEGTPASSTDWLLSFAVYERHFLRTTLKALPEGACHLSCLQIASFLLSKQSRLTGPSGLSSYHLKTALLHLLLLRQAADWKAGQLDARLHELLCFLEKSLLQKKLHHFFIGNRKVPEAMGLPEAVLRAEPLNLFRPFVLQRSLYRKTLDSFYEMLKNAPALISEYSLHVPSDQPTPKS
Chain of UniProt Q13257 (Q13257 whole entry, looked up): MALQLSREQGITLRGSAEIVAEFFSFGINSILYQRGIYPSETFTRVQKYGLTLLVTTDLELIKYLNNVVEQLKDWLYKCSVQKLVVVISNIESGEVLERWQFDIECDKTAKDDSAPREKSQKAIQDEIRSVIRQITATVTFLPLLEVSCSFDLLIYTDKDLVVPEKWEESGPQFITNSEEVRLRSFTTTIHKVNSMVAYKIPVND
Chain of UniProt Q86V48 (Q86V48 whole entry, looked up): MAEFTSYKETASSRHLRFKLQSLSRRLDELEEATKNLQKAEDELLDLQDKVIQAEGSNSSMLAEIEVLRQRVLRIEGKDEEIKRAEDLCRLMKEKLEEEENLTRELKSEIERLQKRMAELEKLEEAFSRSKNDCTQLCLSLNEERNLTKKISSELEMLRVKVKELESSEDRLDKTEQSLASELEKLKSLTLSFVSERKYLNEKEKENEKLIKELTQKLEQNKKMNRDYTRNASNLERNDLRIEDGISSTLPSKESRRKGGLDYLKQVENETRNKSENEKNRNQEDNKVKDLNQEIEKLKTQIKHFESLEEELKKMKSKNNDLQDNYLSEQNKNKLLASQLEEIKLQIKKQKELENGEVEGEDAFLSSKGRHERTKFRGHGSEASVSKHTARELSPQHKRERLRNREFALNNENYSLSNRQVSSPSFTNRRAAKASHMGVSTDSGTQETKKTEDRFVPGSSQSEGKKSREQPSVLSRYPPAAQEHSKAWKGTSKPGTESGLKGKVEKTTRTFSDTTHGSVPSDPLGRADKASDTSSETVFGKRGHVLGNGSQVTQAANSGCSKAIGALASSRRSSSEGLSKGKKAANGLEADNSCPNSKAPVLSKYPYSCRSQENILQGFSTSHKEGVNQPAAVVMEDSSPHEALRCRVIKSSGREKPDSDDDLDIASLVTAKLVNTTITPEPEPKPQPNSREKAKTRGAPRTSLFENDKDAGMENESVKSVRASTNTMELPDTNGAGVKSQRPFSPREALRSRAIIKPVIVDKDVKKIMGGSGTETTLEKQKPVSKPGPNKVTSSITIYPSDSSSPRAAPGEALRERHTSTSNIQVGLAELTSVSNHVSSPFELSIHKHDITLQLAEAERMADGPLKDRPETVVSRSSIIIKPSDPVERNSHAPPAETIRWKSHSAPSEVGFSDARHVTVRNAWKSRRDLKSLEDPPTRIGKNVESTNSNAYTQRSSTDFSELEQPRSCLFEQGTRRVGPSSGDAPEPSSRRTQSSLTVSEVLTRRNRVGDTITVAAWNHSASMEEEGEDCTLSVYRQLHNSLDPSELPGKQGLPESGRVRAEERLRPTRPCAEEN
Chain of UniProt Q13422 (Q13422 whole entry, looked up): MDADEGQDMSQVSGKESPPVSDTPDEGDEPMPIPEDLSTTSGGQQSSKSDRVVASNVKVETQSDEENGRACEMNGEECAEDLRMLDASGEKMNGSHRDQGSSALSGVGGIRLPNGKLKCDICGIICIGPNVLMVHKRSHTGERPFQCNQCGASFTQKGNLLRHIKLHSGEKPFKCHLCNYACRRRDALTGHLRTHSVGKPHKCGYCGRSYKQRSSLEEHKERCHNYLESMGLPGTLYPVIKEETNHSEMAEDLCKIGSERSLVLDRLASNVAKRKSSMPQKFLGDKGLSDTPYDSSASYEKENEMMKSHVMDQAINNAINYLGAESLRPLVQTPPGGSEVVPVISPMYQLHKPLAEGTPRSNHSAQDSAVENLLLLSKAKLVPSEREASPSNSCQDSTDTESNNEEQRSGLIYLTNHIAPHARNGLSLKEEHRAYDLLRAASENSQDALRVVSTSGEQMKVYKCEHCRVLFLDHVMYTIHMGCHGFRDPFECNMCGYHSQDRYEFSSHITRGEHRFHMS
Chain of UniProt Q7L2J0 (Q7L2J0 whole entry, looked up): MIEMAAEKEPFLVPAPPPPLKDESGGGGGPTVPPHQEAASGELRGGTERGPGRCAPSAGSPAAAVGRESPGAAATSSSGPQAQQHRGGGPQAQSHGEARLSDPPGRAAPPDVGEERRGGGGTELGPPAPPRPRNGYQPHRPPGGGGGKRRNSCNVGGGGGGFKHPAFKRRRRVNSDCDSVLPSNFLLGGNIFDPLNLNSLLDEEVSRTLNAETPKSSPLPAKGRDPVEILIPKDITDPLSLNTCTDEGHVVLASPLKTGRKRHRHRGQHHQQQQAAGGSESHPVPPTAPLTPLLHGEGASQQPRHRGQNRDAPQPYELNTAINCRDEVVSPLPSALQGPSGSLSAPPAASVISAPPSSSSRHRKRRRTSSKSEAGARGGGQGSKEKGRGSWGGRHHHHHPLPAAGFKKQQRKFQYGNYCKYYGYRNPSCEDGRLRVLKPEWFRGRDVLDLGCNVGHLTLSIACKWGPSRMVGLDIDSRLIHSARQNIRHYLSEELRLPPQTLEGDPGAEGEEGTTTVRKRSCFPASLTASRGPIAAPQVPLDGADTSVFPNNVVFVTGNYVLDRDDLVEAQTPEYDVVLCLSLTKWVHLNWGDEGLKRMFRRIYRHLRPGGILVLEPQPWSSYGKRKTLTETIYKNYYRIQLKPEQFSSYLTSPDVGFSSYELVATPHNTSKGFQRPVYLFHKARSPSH
Chain of UniProt Q8NC56 (Q8NC56 whole entry, looked up): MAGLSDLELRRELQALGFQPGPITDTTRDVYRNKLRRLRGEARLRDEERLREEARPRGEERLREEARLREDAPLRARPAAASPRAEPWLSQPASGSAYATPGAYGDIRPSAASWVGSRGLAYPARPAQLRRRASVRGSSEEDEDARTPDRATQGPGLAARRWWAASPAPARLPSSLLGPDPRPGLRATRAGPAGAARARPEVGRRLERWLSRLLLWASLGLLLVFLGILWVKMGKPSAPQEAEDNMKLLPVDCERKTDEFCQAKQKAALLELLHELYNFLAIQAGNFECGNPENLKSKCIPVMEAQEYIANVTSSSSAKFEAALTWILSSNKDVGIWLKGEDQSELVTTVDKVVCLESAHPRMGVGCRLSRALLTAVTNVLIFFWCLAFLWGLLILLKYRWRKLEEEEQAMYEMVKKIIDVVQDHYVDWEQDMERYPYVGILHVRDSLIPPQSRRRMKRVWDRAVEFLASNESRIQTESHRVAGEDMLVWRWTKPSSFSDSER
Chain of UniProt Q6P9B6 (Q6P9B6 whole entry, looked up): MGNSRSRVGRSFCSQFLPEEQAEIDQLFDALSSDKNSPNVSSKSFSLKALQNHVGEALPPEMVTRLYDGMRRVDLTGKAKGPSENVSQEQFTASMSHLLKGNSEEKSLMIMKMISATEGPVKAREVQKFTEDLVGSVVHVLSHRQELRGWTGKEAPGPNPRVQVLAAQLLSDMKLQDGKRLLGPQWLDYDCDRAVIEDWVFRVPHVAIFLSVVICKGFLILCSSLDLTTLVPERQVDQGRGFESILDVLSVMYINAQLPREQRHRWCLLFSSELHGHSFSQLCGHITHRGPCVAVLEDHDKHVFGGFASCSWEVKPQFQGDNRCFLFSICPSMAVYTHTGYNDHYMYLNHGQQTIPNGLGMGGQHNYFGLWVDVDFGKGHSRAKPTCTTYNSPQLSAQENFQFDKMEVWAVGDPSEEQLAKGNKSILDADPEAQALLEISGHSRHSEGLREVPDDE
Chain of UniProt P10620 (P10620 whole entry, looked up): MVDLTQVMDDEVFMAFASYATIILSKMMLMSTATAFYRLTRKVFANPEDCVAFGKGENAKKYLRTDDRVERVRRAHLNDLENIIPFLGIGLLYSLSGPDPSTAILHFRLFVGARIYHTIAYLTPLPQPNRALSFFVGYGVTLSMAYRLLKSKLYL

Row | Target | log2 fold change (bafetinib) | log2 fold change [1] | log2 fold change (nilotinib) | log2 fold change [2] | log2 fold change (dasatinib) | log2 fold change [3] | log2 fold change [4] | log2 fold change [5] | log2 fold change (tipifarnib) | log2 fold change (mubritinib)
1 | LMF2 (UniProt Q9BU23) | -0.068 | 0.024 | 0.047 | -0.014 | 0.033 | 0.026 | 0.021 | 0.022 | 0.019 | 0.052
2 | LTV1 (UniProt Q96GA3) | 0.137 | -0.039 | -0.047 | 0.137 | 0.025 | 0.009 | -0.112 | -0.09 | 0.064 | 0.042
3 | MEAK7 (UniProt Q6P9B6) | -0.094 | 0.042 | 0.024 | -0.036 | -0.078 | 0.025 | 0.02 | -0.03 | -0.022 | 0.052
4 | MICU2 (UniProt Q8IYU8) | -0.142 | 0.092 | -0.052 | -0.067 | -0.102 | -0.001 | -0.022 | -0.05 | 0.022 | -0.155
5 | MCU (UniProt Q8NE86) | -0.173 | 0.032 | -0.017 | 0.128 | -0.055 | -0.026 | -0.03 | 0 | -0.005 | 0.024
6 | MEPCE (UniProt Q7L2J0) | -0.12 | 0.065 | 0 | -0.337 (active) | -0.116 | -0.123 | 0.023 | 0.061 | 0.029 | -0.018
7 | LMNB1 (UniProt P20700) | -0.089 | -0.004 | 0.037 | -0.11 | 0.092 | -0.117 | -0.059 | -0.074 | 0.105 | -0.069
8 | KDM5D isoform 3 (UniProt Q9BY66) | 0.208 | -0.049 | 0.089 | -0.054 | -0.289 | -0.047 | -0.026 | 0.058 | -0.044 | 0.203
9 | LUC7L2 (UniProt Q9Y383) | 0.035 | 0.002 | 0.059 | -2.75 (active) | -0.01 | -0.007 | -0.033 | -0.059 | 0.049 | -0.07
10 | IPO13 (UniProt O94829) | -0.11 | -0.006 | -0.001 | -0.094 | -0.021 | 0.071 | -0.022 | -0.025 | -0.106 | 0.06
11 | MAP3K20 (UniProt Q9NYL2) | -0.246 (active) | 0.039 | -0.216 | 0.057 | -0.712 (active) | -0.079 | -0.065 | -0.019 | -0.013 | -0.041
12 | ITPRIP (UniProt Q8IWB1) | -0.126 | -0.016 | -0.109 | 0.035 | -0.041 | -0.08 | 0.073 | 0.012 | -0.007 | 0.061
13 | LRPPRC (UniProt P42704) | -0.053 | 0.117 | -0.14 | -0.721 | -0.732 | 0.016 | 0.236 | 0.24 | -0.656 | -0.161
14 | MICU1 isoform 3 (UniProt Q9BPX6) | -0.098 | 0.106 | -0.037 | -0.012 | -0.065 | -0.022 | -0.012 | -0.055 | -0.019 | -0.064
15 | METTL18 (UniProt O95568) | -0.091 | -0.049 | -0.092 | 0.028 | 0.054 | -0.023 | -0.022 | -0.087 | 0.019 | 0.036
16 | ILF3 isoform 7 (UniProt Q12906) | 0.082 | -0.028 | -0.02 | 0.244 | 0.155 | 0.297 | -0.179 | -0.089 | 0.057 | -0.031
17 | LPIN1 isoform 7 (UniProt Q14693) | -0.076 | 0.051 | -0.038 | 0.046 | -0.016 | -0.079 | -0.025 | -0.058 | -0.019 | 0.095
18 | LEMD2 (UniProt Q8NC56) | -0.036 | -0.008 | -0.035 | -0.123 | -0.079 | 0.011 | 0.089 | 0.008 | -0.045 | -0.021
19 | MAP3K4 isoform 2 (UniProt Q9Y6R4) | -0.059 | -0.095 | 0.008 | 0.221 (active) | 0.534 (active) | 0.027 | -0.031 | 0.021 | -0.032 | 0.016
20 | MAPK8 isoform 3 (UniProt P45983) | -0.011 | -0.048 | 0.022 | 0.415 (active) | -0.318 | 0.495 (active) | 0.047 | -0.058 | 0.001 | -0.179
21 | MGST1 (UniProt P10620) | -0.001 | -0.053 | -0.006 | 0.078 | 0.084 | -0.039 | -0.013 | 0.014 | 0.131 | -0.005
22 | LUZP1 (UniProt Q86V48) | -0.075 | -0.028 | -0.086 | -0.35 | 0.106 | 0.21 | -0.129 | -0.104 | 0.186 | -0.055
23 | LYPLA2 (UniProt O95372) | 0.139 | 0.007 | 0.13 | -0.042 | 0 | -0.026 | 0.175 | 0.298 | -0.054 | 0.013
24 | KTN1 (UniProt Q86UP2) | 0.042 | 0.013 | -0.117 | 0.055 | -0.013 | 0.063 | -0.081 | -0.03 | -0.064 | -0.032
25 | KEL (UniProt P23276) | -0.027 | -0.002 | 0.017 | -0.032 | -0.019 | 0.004 | 0.083 | 0.003 | 0.031 | -0.591 (active)
26 | MARCKS (UniProt P29966) | -0.102 | -0.133 | 0.053 | -0.003 | 0.022 | -0.007 | 0.033 | 0.034 | -0.002 | -0.017
27 | MFSD5 isoform 2 (UniProt Q6N075) | -0.126 | 0.009 | 0.054 | 0.055 | -0.029 | -0.057 | -0.048 | 0.009 | 0.141 | 0.128
28 | IKZF1 (UniProt Q13422) | -0.062 | -0.004 | 0.237 | -0.347 | -0.121 | -0.112 | 0.072 | 0.119 | -0.026 | -0.07
29 | MAD2L1 (UniProt Q13257) | -0.054 | 0.018 | -0.082 | -0.042 | -0.06 | -0.012 | -0.001 | 0.009 | -0.055 | 0.042
30 | KIAA1324L (UniProt A8MWY0) | -0.099 | 0.022 | 0.042 | -0.031 | 0.025 | -0.003 | 0.022 | 0.029 | 0.047 | 0.091

— the supplement of paper PMC10849652
